Test [1] concerns the target Transcription factor E2F1 (Homo sapiens) (UniProt Q01094). Kind of test: ATG_E2F_CIS: Attagene CIS-FACTORIAL HepG2 Assay for human E2F Transcription Factor 1 (AID 2282935). Conditions: HepG2 Attagene cis-reporter, E2F reporter RNA transcripts; actives raise or lower the signal. The essentials: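 HepG2 cells transiently transfected with multiplexed cis-element reporter units, dosed for 24 h. Reporter mRNA measured by RT-PCR, 6-FAM primer-extension labeling, HpaI digestion and capillary electrophoresis; bidirectional fit versus DMSO baseline.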

Test [2] in a line: ATG_E_Box_CIS: Attagene CIS-FACTORIAL HepG2 Assay for human Enhancer Box (E-box) (AID 2282936). The conditions noted are these: HepG2 E-box cis-reporter transcription, actives raise or lower the signal. The essentials:
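HepG2 cells transiently transfected with multiplexed cis-element reporter units sensing endogenous transcription factor activity; 24 h compound exposure. Reporter mRNA measured by RT-PCR, 6-FAM primer extension, HpaI digestion and capillary electrophoresis; bidirectional fit versus DMSO.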

The nature of test [3]: ATG_M_61_CIS: Attagene CIS-FACTORIAL HepG2 Assay for M61 Transcription Factor (Internal Marker) (AID 2282937). Conditions: HepG2 Attagene CIS-FACTORIAL M61 internal marker reporter; actives raise or lower the signal. The essentials: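 Transfect HepG2 with MRTUs; dose 24 h; isolate RNA; reverse-transcribe with DNase I treatment; PCR-amplify, FAM-label and cut with HpaI for 2 h at 37 C; resolve by CE. Bidirectional fitting against DMSO.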

The nature of test [4]: ATG_M_19_CIS: Attagene CIS-FACTORIAL HepG2 Assay for M19 Transcription Factor (Internal Marker) (AID 2282939). Conditions: HepG2 Attagene CIS-FACTORIAL M19 internal marker reporter; actives raise or lower the signal. The essentials:
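Chemical-treated HepG2 (24 h) with MRTU constructs; reporter transcripts detected by fluorescent RT-PCR fragment analysis on capillary electrophoresis. Internal background marker, DMSO as baseline.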

A short description of test [5]: ATG_ERE_CIS: Attagene CIS-FACTORIAL HepG2 Assay for Estrogen Response Element (ERE) (AID 2282940). The conditions noted are these: HepG2 ERE cis-reporter, Attagene RNA transcript; actives raise or lower the signal. The essentials:
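Human liver cells (HepG2) bearing transiently transfected, promoter-regulated reporter units were exposed 24 h. Reporter mRNA induction was detected by capillary electrophoresis of labelled RT-PCR products and fitted bidirectionally to DMSO.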

Test [6] can be described thus: ATG_Ets_CIS: Attagene CIS-FACTORIAL HepG2 Assay for human Erythroblast Transformation Specific (ETS) (AID 2282941). Conditions: HepG2 ETS cis-reporter transcription, actives raise or lower the signal. The essentials:
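Steps: transfect HepG2 with multiple reporter units; treat compound 24 h; isolate RNA, DNase-treat, reverse-transcribe; PCR-amplify, label with 6-FAM, digest with HpaI; separate by capillary electrophoresis. Activity fitted both directions versus DMSO.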

Test [7] deals with Hepatocyte nuclear factor 3-beta (Homo sapiens) (UniProt Q9Y261). Briefly: ATG_FoxA2_CIS: Attagene CIS-FACTORIAL HepG2 Assay for human Forkhead box A2 (FOXA2) (AID 2282942). Conditions: HepG2 cis-reporter transcription factor activity, 24 h; actives raise or lower the signal. The essentials:
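24 h dosing of HepG2 bearing cis-reporter constructs; mRNA readout by RT-PCR/CE fluorescence; bidirectional fit, DMSO baseline.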

Test [8] can be described thus: ATG_FoxO_CIS: Attagene CIS-FACTORIAL HepG2 Assay for human Forkhead box O (FoxO) (AID 2282943). Conditions: HepG2 Attagene cis-reporter, FoxO element, mRNA; actives raise or lower the signal. The essentials:
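Values reflect reporter mRNA induction or loss in HepG2 cells 24 h post-dosing, fitted bidirectionally with DMSO as negative control and baseline. Detection used RT-PCR and fluorescence capillary electrophoresis.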

A short description of test [9]: ATG_GATA_CIS: Attagene CIS-FACTORIAL HepG2 Assay for human GATA Binding Protein (AID 2282944). Conditions: HepG2 GATA cis-element reporter, Attagene multiplex mRNA; actives raise or lower the signal. The essentials:
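Transfected cis-reporter HepG2 cells were treated with chemicals for 24 hours. Total RNA was then converted to cDNA, amplified with reporter-specific primers and analysed by fluorescent capillary electrophoresis, using DMSO-treated wells as baseline.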

A short description of test [10]: ATG_GLI_CIS: Attagene CIS-FACTORIAL HepG2 Assay for human Zinc Finger Protein GLI1 (AID 2282945). The conditions noted are these: HepG2, Attagene cis-factorial reporter mRNA, GLI element; actives raise or lower the signal. The essentials:
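HepG2 cells transiently transfected with cis-promoter multiplexed reporter units report endogenous transcription factor activity. After 24 h chemical exposure, reporter mRNA was quantified by RT-PCR, 6-FAM labelling, HpaI digestion and capillary electrophoresis, with bidirectional fitting against DMSO.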

Test [11] can be described thus: ATG_GRE_CIS: Attagene CIS-FACTORIAL HepG2 Assay for human Glucocorticoid Response Elements (GRE) (AID 2282947). The conditions noted are these: HepG2 GRE cis-reporter, Attagene multiplex mRNA; actives raise or lower the signal. The essentials: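 HepG2 cells transiently transfected with multiple cis-promoter reporter units measure endogenous TF activity; 24 h compound exposure. Reporter mRNA quantified by RT-PCR, FAM labelling, HpaI digestion and capillary electrophoresis; bidirectional fit vs DMSO baseline.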

The nature of test [12]: ATG_ISRE_CIS: Attagene CIS-FACTORIAL HepG2 Assay for human Interferon Regulatory Factor 1 (IRF1) binding to an Interferon-Stimulated Response Element (ISRE) (AID 2282948). The conditions noted are these: HepG2 ISRE cis-reporter (Attagene), mRNA transcription readout; actives raise or lower the signal. The essentials:
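Transfected HepG2 (multiple reporter transcription units, cis elements) dosed 24 h. RNA → oligo(dT) RT → PCR → 6-FAM primer extension → HpaI → CE. DMSO = negative control/baseline.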

Test [13] is described as follows: ATG_M_32_CIS: Attagene CIS-FACTORIAL HepG2 Assay for M32 Transcription Factor (Internal Marker) (AID 2282949).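 Further: background control marker of the multiplexed CIS panel rather than a real target.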 Conditions: HepG2 Attagene cis-factorial M32 reporter, mRNA; actives raise or lower the signal. The essentials:
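Internal background marker read-out: RT-PCR/capillary electrophoresis fluorescence of reporter transcripts from transiently transfected HepG2 cells after 24 h chemical exposure. Activity fitted bidirectionally relative to DMSO negative control.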

Test [14] is described as follows: ATG_M_06_CIS: Attagene CIS-FACTORIAL HepG2 Assay for M06 Transcription Factor (Internal Marker) (AID 2282950). Conditions: HepG2 Attagene CIS-FACTORIAL M06 internal marker reporter; actives raise or lower the signal. The essentials:
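Cells (HepG2, transiently carrying cis-driven reporter units) receive chemical for 24 h before RNA isolation. Reporter cDNA is PCR-amplified, FAM-labelled by primer extension, HpaI-digested and sized on a capillary analyser.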

Test [15] deals with Hypoxia-inducible factor 1-alpha (Homo sapiens) (UniProt Q16665). Kind of test: ATG_HIF1a_CIS: Attagene CIS-FACTORIAL HepG2 Assay for human Hypoxia Inducible Factor 1 (HIF1A) (AID 2282951). Conditions: HepG2 Attagene cis-factorial HIF1a reporter transcription; actives raise or lower the signal. The essentials: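 After 24 h chemical exposure of reporter-transfected HepG2 cells, reporter cDNA was PCR-amplified, labelled by 6-FAM primer extension (2 min 95 C, 20 s 68 C, 10 min 72 C), HpaI-cut (2 h, 37 C) and analysed by CE.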
Sequence of Hypoxia-inducible factor 1-alpha (Homo sapiens) (Q16665 whole entry, looked up): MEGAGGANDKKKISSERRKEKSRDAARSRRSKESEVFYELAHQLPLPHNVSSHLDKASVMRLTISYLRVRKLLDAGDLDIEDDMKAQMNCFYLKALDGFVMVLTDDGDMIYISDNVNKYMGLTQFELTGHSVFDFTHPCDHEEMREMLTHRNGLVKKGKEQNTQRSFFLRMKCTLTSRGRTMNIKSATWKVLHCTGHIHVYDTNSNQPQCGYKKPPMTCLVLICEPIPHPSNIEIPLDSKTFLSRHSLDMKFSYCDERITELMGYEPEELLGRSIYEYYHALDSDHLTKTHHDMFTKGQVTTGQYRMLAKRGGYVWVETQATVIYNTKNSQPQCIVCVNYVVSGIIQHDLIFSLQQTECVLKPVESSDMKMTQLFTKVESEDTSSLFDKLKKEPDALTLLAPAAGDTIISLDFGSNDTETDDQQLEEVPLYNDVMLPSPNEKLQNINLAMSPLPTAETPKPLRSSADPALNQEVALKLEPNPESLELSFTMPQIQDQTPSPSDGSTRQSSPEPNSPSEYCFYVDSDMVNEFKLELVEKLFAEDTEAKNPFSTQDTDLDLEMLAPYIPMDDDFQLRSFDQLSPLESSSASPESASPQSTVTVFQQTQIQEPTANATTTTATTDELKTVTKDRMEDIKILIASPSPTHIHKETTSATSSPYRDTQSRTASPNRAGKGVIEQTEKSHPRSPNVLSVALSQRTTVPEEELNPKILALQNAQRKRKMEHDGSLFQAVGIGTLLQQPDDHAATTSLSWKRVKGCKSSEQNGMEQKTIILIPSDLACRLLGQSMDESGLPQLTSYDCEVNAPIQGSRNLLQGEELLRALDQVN

In test [16] the target is Hepatocyte nuclear factor 6 (Homo sapiens) (UniProt Q9UBC0). Kind of test: ATG_HNF6_CIS: Attagene CIS-FACTORIAL HepG2 Assay for human Hepatocyte Nuclear Factor 6 (HNF6) (AID 2282952). Conditions: HepG2 Attagene cis-factorial HNF6 reporter transcription; actives raise or lower the signal. The essentials: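 HepG2 cells transiently transfected with cis-element-driven multiplexed reporter units measuring endogenous transcription factor activity. After 24 h exposure, reporter mRNA quantified by RT-PCR, FAM-labelled fragments and capillary electrophoresis; bidirectional fitting versus DMSO.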
Sequence of Hepatocyte nuclear factor 6 (Homo sapiens) (Q9UBC0 whole entry, looked up, the tested form may be a part): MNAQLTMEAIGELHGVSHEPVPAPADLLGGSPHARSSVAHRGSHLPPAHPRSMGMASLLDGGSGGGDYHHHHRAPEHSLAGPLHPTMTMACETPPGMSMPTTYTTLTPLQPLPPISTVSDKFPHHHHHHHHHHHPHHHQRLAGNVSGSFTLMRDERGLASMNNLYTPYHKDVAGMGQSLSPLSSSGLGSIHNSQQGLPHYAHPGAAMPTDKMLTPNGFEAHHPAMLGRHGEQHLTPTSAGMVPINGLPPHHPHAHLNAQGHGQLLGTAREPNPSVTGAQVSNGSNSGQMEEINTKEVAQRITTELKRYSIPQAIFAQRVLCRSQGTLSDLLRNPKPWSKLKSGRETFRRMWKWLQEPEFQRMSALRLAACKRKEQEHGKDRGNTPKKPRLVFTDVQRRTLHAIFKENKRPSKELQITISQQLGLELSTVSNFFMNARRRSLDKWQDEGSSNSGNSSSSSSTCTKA

For test [17], the target named is Heat shock factor protein 1 (Homo sapiens) (UniProt Q00613). Briefly: ATG_HSE_CIS: Attagene CIS-FACTORIAL HepG2 Assay for human Heat Shock Transcription Factor 1 (HSE) (AID 2282953). The conditions noted are these: HepG2 HSE cis-reporter, Attagene RNA transcription; actives raise or lower the signal. The essentials: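 Liver-derived HepG2 cells carry transiently introduced multiple reporter units governed by cis promoters. Reporter RNA measured 24 h post-dose through reverse transcription, PCR amplification, fluorescent labelling and capillary electrophoresis, normalised to DMSO.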
Sequence of Heat shock factor protein 1 (Homo sapiens) (Q00613 whole entry, looked up): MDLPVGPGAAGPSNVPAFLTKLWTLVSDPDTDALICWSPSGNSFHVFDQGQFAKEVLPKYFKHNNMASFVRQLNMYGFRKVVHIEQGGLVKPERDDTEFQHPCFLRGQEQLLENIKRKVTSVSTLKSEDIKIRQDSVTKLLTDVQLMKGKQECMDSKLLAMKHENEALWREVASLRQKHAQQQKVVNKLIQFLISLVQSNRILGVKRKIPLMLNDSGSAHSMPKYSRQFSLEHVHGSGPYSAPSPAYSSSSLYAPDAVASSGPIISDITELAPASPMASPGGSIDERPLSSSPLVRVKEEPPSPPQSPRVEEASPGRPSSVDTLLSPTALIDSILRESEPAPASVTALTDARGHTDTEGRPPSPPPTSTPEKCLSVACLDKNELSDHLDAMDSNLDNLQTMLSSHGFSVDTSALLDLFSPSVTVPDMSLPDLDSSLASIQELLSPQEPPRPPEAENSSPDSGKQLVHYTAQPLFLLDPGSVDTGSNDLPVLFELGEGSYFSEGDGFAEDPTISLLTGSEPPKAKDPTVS

Test [18] can be described thus: ATG_MRE_CIS: Attagene CIS-FACTORIAL HepG2 Assay for human Metal Responsive Element (MRE) (AID 2282954). The conditions noted are these: HepG2 MRE cis-reporter transcription, Attagene multiplex; actives raise or lower the signal. The essentials:
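HepG2 cells transiently transfected with multiple cis-element reporter units measure endogenous MTF1-driven transcription. After 24 h compound exposure, reporter mRNA is quantified by RT-PCR with 6-FAM labelling, HpaI digestion and capillary electrophoresis; bidirectional fits versus DMSO.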

Structures are written as SMILES. The source made the active and inactive calls. How the source made its calls: active means hit-call score of the fitted dose curve at least 0.9, where 1 is the maximum; inactive means score below 0.9.

Sequence of Transcription factor E2F1 (Homo sapiens) (Q01094 whole entry, looked up): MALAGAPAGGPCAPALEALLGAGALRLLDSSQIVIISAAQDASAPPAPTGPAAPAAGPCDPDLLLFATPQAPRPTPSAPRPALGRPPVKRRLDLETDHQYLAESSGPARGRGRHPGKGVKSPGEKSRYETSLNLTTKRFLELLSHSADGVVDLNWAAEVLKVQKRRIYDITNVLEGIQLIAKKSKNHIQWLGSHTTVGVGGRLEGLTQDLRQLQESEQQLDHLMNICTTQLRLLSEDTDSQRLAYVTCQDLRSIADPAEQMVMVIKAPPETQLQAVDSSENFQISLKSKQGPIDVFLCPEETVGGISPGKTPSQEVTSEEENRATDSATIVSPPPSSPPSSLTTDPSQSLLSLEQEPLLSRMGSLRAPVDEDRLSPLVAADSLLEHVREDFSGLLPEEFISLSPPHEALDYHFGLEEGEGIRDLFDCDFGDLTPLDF
Sequence of Hepatocyte nuclear factor 3-beta (Homo sapiens) (Q9Y261 whole entry, looked up): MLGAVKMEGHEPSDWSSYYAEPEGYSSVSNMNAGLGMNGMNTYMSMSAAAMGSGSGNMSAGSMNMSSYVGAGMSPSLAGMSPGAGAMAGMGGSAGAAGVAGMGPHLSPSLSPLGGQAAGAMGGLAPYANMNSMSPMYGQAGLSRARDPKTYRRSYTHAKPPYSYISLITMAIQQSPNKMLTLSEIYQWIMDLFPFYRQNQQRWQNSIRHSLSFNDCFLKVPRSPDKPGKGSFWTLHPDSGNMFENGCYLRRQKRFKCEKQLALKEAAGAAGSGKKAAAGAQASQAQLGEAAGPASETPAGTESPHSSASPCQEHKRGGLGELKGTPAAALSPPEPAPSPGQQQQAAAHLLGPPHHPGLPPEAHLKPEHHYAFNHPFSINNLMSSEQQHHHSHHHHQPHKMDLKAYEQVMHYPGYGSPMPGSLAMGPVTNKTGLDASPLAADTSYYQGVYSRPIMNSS

Take `Cn1c(-c2ccccc2)cc(-c2ccccc2)[n+]1C`: the compound was classed as inactive in test [1], in [2], in [3], in test [4], in test [5] and in test [6]. For the same compound, the compound was called inactive in test [7], in test [8], in [9], in test [10], in [11] and in test [12]. In addition, the outcome in test [13], in test [14], in test [15], in test [16], in test [17] and in test [18] was inactive.

As to `Nc1cnn(-c2ccccc2)c(=O)c1Cl`, the result in test [1], in test [2], in test [3], in test [4], in test [5] and in [6] was inactive. Also, the compound was classed as inactive in test [7], in [8], in test [9], in [10], in [11] and in [12]. Besides, the compound was called inactive in [13], in test [14], in [15], in test [16], in test [17] and in [18].

Regarding `C=C(C)CN(CC)c1c([N+](=O)[O-])cc(C(F)(F)F)cc1[N+](=O)[O-]`, the result in test [1], in [2], in test [3], in test [4], in test [6] and in test [7] was inactive. The result in [8], in test [9], in test [10], in [11], in test [12] and in test [13] was inactive. Besides, the result in test [14], in test [15], in [16], in test [17] and in test [18] was inactive. Further, the half-maximal activity concentration (AC50) in test [5] was 31.2 µM (active).

Regarding `Cc1cnc(C2=NC(C)(C(C)C)C(=O)N2)c(C(=O)O)c1` (stereo unspecified), the compound was called inactive in test [1], in test [2], in test [3], in test [4], in test [5] and in [6]. Besides, the result in [7], in test [8], in test [9], in test [10], in test [11] and in [12] was inactive. Also, the result in test [13], in test [14], in [15], in test [16], in test [17] and in test [18] was inactive.

With `CC(C)N1C(=O)c2ccccc2NS1(=O)=O`, the outcome in test [1], in [2], in [3], in test [4], in test [5] and in test [6] was inactive. For the same compound, the result in test [7], in test [8], in test [9], in test [10], in [11] and in test [12] was inactive. Further, the call in test [13], in [14], in test [15], in [16], in [17] and in [18] was inactive.

As to `Clc1nc(Cl)nc(Nc2ccccc2Cl)n1`, the compound was called inactive in test [1], in test [2], in test [3], in [4], in [5] and in test [6]. Further, the compound was classed as inactive in test [7], in test [8], in test [9], in [10], in test [11] and in test [12]. For the same compound, the call in test [13], in test [14], in test [15], in test [16], in test [17] and in [18] was inactive.

As to `CC(C)N1C(=O)N(c2ccccc2)CSC1=NC(C)(C)C`, the call in test [1], in test [2], in test [3], in [4], in test [5] and in test [6] was inactive. Further, the result in test [7], in [8], in test [9], in test [10], in test [11] and in test [12] was inactive. In addition, the outcome in [13], in test [14], in test [15], in test [16], in [17] and in [18] was inactive.

These data come from PubChem BioAssay (EPA / NIEHS).
